mHTT-CaM PPI inh – mutant huntingtin-calmodulin interaction inhibitors – biochemical, AlphaScreen, primary screen. P42858. AlphaScreen His-mHTT/GST-CaM binding, luminescence. inhibition, % at 15 µM. hit rate 3.6% among 190,000;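 note: 0% = both proteins with DMSO and 100% = one protein alone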
Pf apPOL inh – Pf-apPOL inhibitors, biochemical, fluorescence; Recombinant Pf-apPOL, molecular beacon fluorescence, 1.5 h; AID 1794808, 2022; inhibition, % at 10 µM; hit rate 0.25% among 210,000
Numbers without * were called inactive; nt = no result shown. Sampled rows, rich in hits. Any-hit rate of the full collection: about 3.6%. Cut-off read from the data, not from the text of the source: active = inhibition above about 50%; inactive = the rest.

SMILES | mHTT-CaM PPI inh | Pf apPOL inh
Cc1ccccc1-n1nc2c(c1NC(=O)C13CC4CC(CC(C4)C1)C3)CS(=O)(=O)C2 | 11.0 | 77.5*
COc1ccc(CN2CCc3nc(Nc4cc(OC)cc(OC)c4)ncc3C2)cc1 | 2.6 | 0.7
COc1ccc(OC)c(-c2cc3ccc(OC(=O)C(C)C)cc3oc2=O)c1 | -2.8 | -5.1
CCn1c(CCNC(=O)c2ccccc2)nc2c(C)cccc2c1=O | 24.4 | -5.8
CN(C1CCCCC1)S(=O)(=O)c1ccc(F)c(C(=O)Nc2cccc(F)c2)c1 | -4.0 | -4.8
CC(=O)N1CCC2(CC1)Nc1cccnc1NC2=NC(C)(C)C | 1.5 | -0.8
Oc1c(C(Nc2ccc(F)cc2)c2ccncc2)ccc2cccnc12 (configuration not stated) | 100.0* | -2.9
Cc1nc2cccc(-c3cc(-c4ccccc4O)[nH]n3)c2o1 | 67.0* | -6.3
COc1ccc(-c2c(C#N)c(N)nc(SCC(=O)c3ccc(O)c(O)c3)c2C#N)cc1 | 99.0* | -5.6
O=C(NCc1cccnc1)c1cc(-c2cccnc2)nc2ccccc12 | -17.0 | -9.3
CC(=O)Nc1ccc(C(=O)Nc2cccc(Cl)c2C)cc1 | -5.7 | -1.6
CCCCN1CCN(C(=O)C2CCCN(c3nnc4ccc(C(F)(F)F)cn34)C2)CC1 (configuration not stated) | 6.6 | 0.7
COc1cc(N2Cc3ccccc3C2)ccc1/C=C(\C#N)C(=O)NCc1ccco1 | 18.0 | -2.4
Cc1cccc(NC(c2cccc([N+](=O)[O-])c2)c2ccc3ccc(C)nc3c2O)n1 (configuration not stated) | 70.0* | -9.8
Cc1ccc(S(=O)(=O)Cc2nc(-c3ccccc3)no2)cc1 | -13.0 | -2.8
CN(C)C(=O)c1ccc(-c2nnc(NCc3ccccc3)c3ccccc23)cc1 | 33.2 | -2.2
CC1=NN(c2ccccc2)C(=O)/C1=C/c1ccc(-c2cccc(C(=O)O)c2)o1 | 76.0* | -11.5
CCOC(=O)CCc1c(CC(=O)OCC)c[nH]c1C=NO | nt | 99.4*
CC(NC(=O)COc1ccc(Br)cc1)c1ccccc1 (configuration not stated) | -16.3 | -7.7
CCCC(=O)Nc1ccccc1NC(=O)COc1ccc(C)cc1Br | -1.0 | -1.2
COc1ccc(-n2nc3c(c2NC(=O)/C=C/c2cc(OC)c(OC)c(OC)c2)CSC3)cc1 | 34.0 | -7.0
CC(C)(C)c1ccc(NC(=O)CN2CCOCC2)c(NC(=O)C(Cl)(Cl)Cl)c1 | nt | -9.6
O=[N+]([O-])c1c(N2CCOCC2)c([N+](=O)[O-])c(N2CCOCC2)c([N+](=O)[O-])c1N1CCOCC1 | 1.0 | -6.1
CCC(=O)Nc1nc(CC)c(-c2ccc([N+](=O)[O-])o2)s1 | 15.0 | 4.5
COc1cc(S(=O)(=O)N2CCN(c3ccc(C)c(C)c3)CC2)c(OC)cc1Br | 59.3* | 0.9
SMILES | mHTT-CaM PPI inh | Pf apPOL inh
OCCCn1c(-c2ccccc2)csc1=Nc1ccccc1 | 51.0* | -1.3
COc1ccc(CCC(C)NCc2ccccc2OC)cc1 (configuration not stated) | -10.5 | -1.9
Cn1nc(C(=O)NCc2ccc3c(c2)OCO3)c2c1CCN(C(=O)c1cccs1)C2 | 11.4 | -0.3
COCCn1c(CC2CCN(S(=O)(=O)c3cccc(OC)c3)C2)nc2cccnc21 (configuration not stated) | 5.4 | -1.1
COC(=O)c1ccccc1S(=O)(=O)NC1C2(C)CCC(C2)C1(C)C (configuration not stated) | nt | -5.2
COCCNC(=O)c1cnn2c(C)c(Cc3cccc(Cl)c3)c(C)nc12 | 45.0 | -11.6
COc1cc(C(CCN2CCN(c3ccccc3)CC2)c2c(OC)cc(OC)c3c(C)cc(=O)oc23)cc(OC)c1OC (configuration not stated) | 94.2* | -8.9
COc1cc(C=Nc2ccc(C)cc2C)cc(OC)c1OC | 5.0 | -1.7
CC(C)c1cc(C2CCCN2C(=O)c2cc(C(F)(F)F)nn2C)on1 (configuration not stated) | -2.3 | 1.2
COc1ccc(CCN2COc3ccc4c5c(oc4c3C2)C(=O)c2ccccc2C5=O)cc1OC | 43.5 | -3.3
CC(C)n1cc2cc(C(=O)N3CCN(Cc4cccc(F)c4)CC3)sc2c1 | 70.9* | 2.8
Cc1ccc(C(c2ccc(C)o2)c2cc(Br)cc([N+](=O)[O-])c2O)o1 | 42.0 | 3.9
CCc1nccn1CC1CCN(C(=O)c2ccccc2C(F)(F)F)CC1 | -15.0 | -3.9
Cc1cc(C)c2c3c([nH]c2c1)CCC(NC(=O)C1CCCC1)C3 (configuration not stated) | 36.3 | 1.6
O=C(Nc1ccccc1O)/C(=C1\Nc2ccc([N+](=O)[O-])cc2N1)[N+](=O)[O-] | 20.0 | 5.2
Nc1nc(-c2ccc3c(c2)OCO3)cs1 | 8.0 | 0.8
Cc1oc(C2CCN(C(=O)Nc3ccccc3C(F)(F)F)CC2)nc1C(=O)N(C)C | -6.0 | 5.7
COc1ccc(C=C2Oc3c(ccc4c3CN(Cc3ccco3)CO4)C2=O)cc1OC | 58.0* | -29.1
Cc1ccc(C2=NN(C(=O)CN(C)C(=O)NC(C)C)C(c3ccccc3)C2)cc1C (configuration not stated) | 51.5* | -0.2
CCOc1ccc(C2CC(c3cccc(Cl)c3)n3ncnc3N2)cc1 (configuration not stated) | -10.8 | -4.7
O=C(NCC(O)c1ccsc1)C(=O)Nc1ccc(OC(F)(F)F)cc1 (configuration not stated) | -4.5 | -3.1
NS(=O)(=O)c1ccc(NC(=O)CSc2n[nH]c(-c3ccccc3)n2)cc1 | -7.0 | -6.3
CCc1ccccc1-n1c(C)nc2cc(C(=O)O)ccc21 | 0.0 | -4.7
CCN1c2cc(Cl)ccc2C(=O)NC12CCN(C(=O)NCc1ccc(C)cc1)CC2 | -2.5 | -3.4
Cc1noc(C)c1S(=O)(=O)N1CCC(CC(=O)NC(C)c2ccccc2)CC1 (configuration not stated) | -7.0 | 1.2
SMILES | mHTT-CaM PPI inh | Pf apPOL inh
COc1cc(OC)c(NC(=O)CSc2nnc(-c3ccco3)c(-c3ccco3)n2)cc1Cl | 50.0 | 4.4
CCN1c2cc(Cl)ccc2C(=O)NC12CCN(C(=O)NCc1ccc(F)cc1)CC2 | 57.6* | -2.5
Cc1ccccc1C1CCCN1C(=O)Cc1ccc(Cl)cc1 (configuration not stated) | 58.0* | 1.4
Cc1nc2c(C(=O)NCc3ccccn3)cnn2c(C)c1Cc1cccc(Cl)c1 | 72.0* | -5.6
Cc1sc2c(c1C)C(=O)NC1(N2)C(=O)N(Cc2ccccc2F)c2ccccc21 (configuration not stated) | 53.0* | 16.5
O=C(CSc1nnc(-c2ccco2)c(-c2ccco2)n1)Nc1cnc2ccccc2c1 | 93.0* | -0.9
CN1C(=O)/C(=C\c2nc3ccccc3c(=O)[nH]2)c2ccccc21 | -2.0 | -0.8
Cn1ncc(N2CCCC(C(=O)Nc3ccc4c(c3)OCO4)C2)cc1=O (configuration not stated) | 71.9* | 20.6
O=C(/C=C/c1ccc2c(c1)OCO2)Nc1c2c(nn1-c1ccc(F)cc1)CSC2 | 23.0 | -2.8
Cc1ccc(C2C3=C(Nc4ncnn42)c2ccccc2OC3c2cccc(F)c2)cc1 (configuration not stated) | 53.0* | -6.8
CCN(CC)C(=O)CC(c1ccc(OC)cc1)c1c(OC)cc(OC)c2c(-c3ccccc3)cc(=O)oc12 (configuration not stated) | 88.5* | 9.0
